# mHTT-CaM PPI inh: inhibitors of human mutant huntingtin-calmodulin interaction; P42858; AlphaScreen His-mHTT/GST-CaM binding, luminescence; inhibition, % at 15 µM; 190,000 tested, 3.6% active
# Pf apPOL block: Pf-apPOL DNA polymerase inhibition; inhibition, % at 10 µM; Recombinant Pf-apPOL, molecular beacon fluorescence, 1.5 h; AID 1794808; 210,000 tested, 0.25% active
# Numbers stand for hits; . = inactive; / = no result given; ! = not confirmed by another sample. Only some compounds are listed: those with a hit (about 3.5% of all), similar ones and a draw of the others. No stated cut-off is given here; in the data, active means inhibition above about 50%; inactive means the rest.
SMILES,mHTT-CaM PPI inh,Pf apPOL block
CCN1/C(=C/c2cccc[n+]2C)C=Cc2ccccc21,.,.
COc1ccc(NC(=O)CCN2CCN(c3ccccc3)CC2)c(OC)c1,.,.
Cc1noc(C)c1S(=O)(=O)NCCC1CCN(C(=O)c2ccc(F)cc2)CC1,.,.
COc1cccc(/C=C2/C(=O)N(c3ccc(Cl)c(Cl)c3)N=C2C)c1O,60.0,.
CCN(CC)C(=O)c1cc(-c2ccc(OC)cc2OC)nc2ccccc12,.,.
C[C@H](c1ccccc1)N1C[C@H](COCc2ccccc2)Oc2cc(N3CCC[C@H]3CO)ccc2S1(=O)=O,.,.
O=C(c1cc(F)ccc1Cl)N1CCc2c(nc3cc(-c4ccccc4)[nH]n3c2=O)C1,71.3,.
CC1CCCCN1C(=O)c1ccccc1N1CCC(NC(=O)C(C)(C)C)CC1 (stereo unspecified),.,.
Cc1cc(C)c(Cn2c(=O)c3cnc(C)nc3n(C)c2=O)c(C)c1,.,.
COc1cc(/C=C/c2ccc3cccc(O)c3n2)c(Cl)cc1O,63,.
COc1cc(OC)cc(C2=NC3(CCCC3)N(C(=O)c3ccc(OC)c(OC)c3)C2=S)c1,85,.
Cc1cccc(N=C2C(=O)Nc3ccc(Br)cc32)c1C,66,.
O=C(CCCS(=O)(=O)c1nc(-c2cccs2)cc(C(F)(F)F)n1)NC1CCCCC1,.,.
N#CCN(CC#N)C(=O)c1ccc(F)cc1,.,.
Cc1sccc1C1C(C#N)=C(N)N(c2ccc([N+](=O)[O-])cc2Cl)C2=C1C(=O)CC(C)(C)C2 (stereo unspecified),.,.
O=C(Nc1ccc2c(c1)C(N1CCOCC1)=Nc1ccccc1O2)C1CCC1,.,.
CCN(c1cccc(C)c1)S(=O)(=O)c1ccc2c(c1)CC(C)N2C(C)=O (stereo unspecified),.,.
COc1ccc(NC(=O)C2CCc3sc(C(=O)N4CCCCC4)cc3C2)c(OC)c1 (stereo unspecified),57,.
Cc1c(C(=O)N2CCN(C)CC2)oc2ccc(S(=O)(=O)N3CCC4(CC3)OCCO4)cc12,.,.
O=C(c1cc2c(s1)CCCC2)N1CCc2c(nc[nH]c2=O)C1,.,.
COc1ccc(-c2oc(NC(=O)C(F)(F)F)c(C#N)c2-c2ccc(OC)cc2)cc1,63.0,.
COc1ccc(-c2ccc(/C=C/c3cc(C(F)(F)F)[nH]c(=O)n3)o2)c([N+](=O)[O-])c1,.,.
CCN(CC)S(=O)(=O)c1ccc(-c2csc(C)n2)s1,/,.
O=C1C(Nc2cccc(Cl)c2)=C(N2CCCCC2)C(=O)c2ccccc21,68,.
CCCOc1ccc(N2CCN(C(=O)c3ccc4c(c3)OCO4)CC2)nn1,.,.
SMILES,mHTT-CaM PPI inh,Pf apPOL block
N#Cc1c(SCC(=O)NC2CC2)sc2c(O)cc(=O)[nH]c12,.,/
CN(C)c1ccc(NC(=O)Nc2cn(C)c3ccccc23)cc1,55.6,.
O=C(c1cccc([N+](=O)[O-])c1)N1CCOCC1,.,.
O=C1CCC(C(=O)Nc2cccc(O)c2)N1 (stereo unspecified),.,.
CCNc1nc(NCC)nc(OCCNS(=O)(=O)c2cc(C)ccc2C)n1,.,89.0
COc1ccc(-n2nc(C)c3sc(N4CCCC(C(=O)NC5CCCC5)C4)nc32)cc1 (stereo unspecified),.,.
N#Cc1c(SCC(=O)Nc2nccs2)sc2c(O)cc(=O)[nH]c12,51,/
O=C(NCC1CCN(C2CCCC2)CC1)C(=O)NC1CCCCCC1,.,.
CC(Oc1ccccc1)C(=O)N1CCC(n2nc(-c3ccsc3)ccc2=O)CC1 (stereo unspecified),71,.
CCOc1cc(/C=C2\C(=O)ON=C2C)cc(Br)c1OCc1ccc(F)cc1,75,.
COc1ccc([C@H]2C[C@H](O)[C@@H](n3cc(COC(=O)c4ccccc4)nn3)CN2Cc2cccs2)cc1,90.0,.
O=C(NCc1cccnc1)c1ccc(N2CCN(c3ccccn3)CC2)c([N+](=O)[O-])c1,.,.
COc1ccccc1/C=c1\sc2nc(-c3ccc(Br)cc3)nn2c1=O,.,.
CCOc1ccccc1NC(=O)N1CCCC1c1cccc(C)c1 (stereo unspecified),.,.
COc1ccc(S(=O)(=O)NCC2CCN(Cc3ccsc3)CC2)cc1Cl,.,.
CC(=O)c1cccc(S(=O)(=O)NCC2(c3ccc(F)cc3)CC2)c1,.,.
CCOc1ccc(-c2c(C#N)c(N)n3c(nc4ccccc43)c2C#N)cc1OC,.,.
COc1cc(NC(=O)c2nc(-c3cccc(F)c3)n3c2CCCCC3)cc(OC)c1OC,64.5,.
COc1cc(OC)c2ccc(=O)oc2c1C(CCN1CCCC1)c1ccc2c(c1)OCO2 (stereo unspecified),.,.
COc1ccc(C)cc1NC(=O)c1cc(S(=O)(=O)NCCc2ccccc2)ccc1F,64.0,.
CCCC(=O)N(CCN1CCOCC1)c1nc2ccc(Br)cc2s1,.,.
CC1=C(C#N)C(=O)N(C)C(=O)/C1=C\c1ccc(-c2ccc(Br)cc2C(=O)O)o1,.,.
CCNc1cc(N2CCC(CCC(=O)NCc3ccc(F)cc3Cl)CC2)ncn1,.,.
O=C1[C@H](Cc2ccccc2)NCCCC[C@H](c2ccco2)N1Cc1ccccc1,93,.
Nc1c(Br)c(Br)c(N)c2c1C(=O)c1ccccc1C2=O,.,.
SMILES,mHTT-CaM PPI inh,Pf apPOL block
Cc1cc(=O)n2ccc(CN3CCCCC3)c(O)c2n1,92,.
COc1cc(OC)c(C2SCCN2S(=O)(=O)c2ccc(Br)cc2)cc1OC (stereo unspecified),51,.
COc1cc([N+](=O)[O-])cc2c1NC(c1ccc(Br)cc1)C1CC=CC21 (stereo unspecified),.,.
O=C(Nc1nnc(-c2ccco2)o1)c1ccc([N+](=O)[O-])cc1,.,.
COCCn1c(C2CCN(S(=O)(=O)c3cccs3)C2)nc2cccnc21 (stereo unspecified),.,.
COc1ccc(C=C2Oc3c(cc(CN(C)C)c(O)c3C)C2=O)cc1,.,.
CN(CC(=O)Nc1ccc(Cl)cc1)S(=O)(=O)c1ccc2[nH]c3c(c2c1)CCCC3,66,.
O=C(Nc1ccc(F)cc1F)N1CCC2(CC1)Nc1ccccc1-n1cccc12,54,.
Cc1cc(NS(=O)(=O)c2cccs2)n[nH]1,/,.
O=C(CN1C(=O)c2ccccc2C1=O)Nc1ccc(-c2ccccc2)cc1,.,.
CN1C(=O)C(CC(=O)NCc2ccccc2)SC1=Nc1ccc(F)cc1 (stereo unspecified),.,.
CCCNC(=O)c1c[nH]c2ccc(S(=O)(=O)N3CCc4ccccc4C3)cc2c1=O,.,.
COc1ccc(-c2cc(C(=O)N3CCC(Cc4ccccc4)CC3)no2)cc1,.,.
COc1ccc(CNC(=O)c2ccc3c(c2)NC(=O)C2CCCCN32)cc1OC (stereo unspecified),.,.
Cc1ccccc1CC(=O)Nc1nnc(C2CC(=O)N(c3ccc(Cl)cc3)C2)o1 (stereo unspecified),87.8,.
Cn1nc(C(=O)N2CCc3c(nc4cc(-c5ccccc5)[nH]n4c3=O)C2)c2ccccc21,61,.
CCOc1nn(CC)cc1C(=O)N1CCN(c2cccc(Cl)c2)CC1,91,.

# Screening results (PubChem BioAssay)
